Rab9 prom act – Rab9 promoter activation. Huh7 Rab9 promoter-luciferase reporter, luminescence, 24 h. Potency, µM (doses to about 9.22 µM), without a hit: at the highest dose activation, negative = inhibition, most hits filed as activators. 2.8% of 320,000 active. AID 485297; also: % of control where 0% means no effect; nearly all actives have a fitted effect of over 60% in size
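Cells were plated at 1500 per well in reduced-serum medium with 10% FBS and left 2 h. Compound in DMSO was then added for 24 h at 37 °C. Reporter signal was read by luminescence after 10 min with luciferase detection reagent.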
ELG1 genotox – inducers of genotoxicity in HEK293T ELG1-luciferase cells. HEK293T ELG1-luciferase reporter, luminescence, 16 h. Potency, µM (titrated, usually from 46 µM), for inactives: top-dose activity change, positive = activation, actives largely listed as activators. 1.3% of 330,000 active; also: % of control where 0% means no effect; nearly all actives have a fitted effect of over 60% in size
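Genotoxicity was scored as increased ELG1-luciferase reporter signal, measured by ONE-Glo luminescence (30 min, room temperature). Compound or vehicle exposure of the HEK293T reporter cells lasted 16 hr at 37°C.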
p53 reactivator – restores transcriptional activity of mutant p53; H1299 p53-A138V BP100-luciferase reporter, luminescence, 24 h; Potency, µM (series often up to 92.2 µM), without a hit: at the top dose activity change, positive = activation, most hits filed as activators; 0.063% of 320,000 active; AID 504706; also: % of control where 0% means no effect; nearly all actives have a fitted effect of over 45% in size
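H1299 (p53-null), stable ts p53-A138V + BP100-Luc; 1000 cells/well, Opti-MEM/10% FBS; cpd 4 pt, 1:5; 24 h, 37 deg C, 5% CO2; detection reagent 10 min RT; luminescence.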
SMN2 splice enh – SMN2 splice variant enhancement; HEK293 SMN2-luciferase splicing reporter, luminescence, 30-36 h; Potency, µM (doses to about 46.1 µM), inactives show at the top dose activity change, positive = activation, usual class: activators; 2.8% of 210,000 active; AID 1458; also: % of control where 0% means no effect; nearly all actives have a fitted effect of over 55% in size
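qHTS luciferase splicing reporter: luminescence rises when SMN2 exon 7 is included in transfected HEK293 cells. Compound exposure lasted 30-36 h at 37C, with 4.5 mM final sodium butyrate as control, followed by a ONE-Glo read.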
FLuc counter – counter-screen for miR-21 project: firefly luciferase inhibitors or activators; purified FLuc, Km substrates, luminescence inhibition; 6.9% of 360,000 active; Potency, µM (doses to about 57.5 µM), inactives show top-dose activity change, negative = inhibition, most hits filed as inhibitors; AID 588342; P08659;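 also: plate controls were vehicle for no effect and reference inhibitor for full effect; nearly all actives have a fitted effect of over 55% in size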
Target sequence (P08659 whole entry, looked up): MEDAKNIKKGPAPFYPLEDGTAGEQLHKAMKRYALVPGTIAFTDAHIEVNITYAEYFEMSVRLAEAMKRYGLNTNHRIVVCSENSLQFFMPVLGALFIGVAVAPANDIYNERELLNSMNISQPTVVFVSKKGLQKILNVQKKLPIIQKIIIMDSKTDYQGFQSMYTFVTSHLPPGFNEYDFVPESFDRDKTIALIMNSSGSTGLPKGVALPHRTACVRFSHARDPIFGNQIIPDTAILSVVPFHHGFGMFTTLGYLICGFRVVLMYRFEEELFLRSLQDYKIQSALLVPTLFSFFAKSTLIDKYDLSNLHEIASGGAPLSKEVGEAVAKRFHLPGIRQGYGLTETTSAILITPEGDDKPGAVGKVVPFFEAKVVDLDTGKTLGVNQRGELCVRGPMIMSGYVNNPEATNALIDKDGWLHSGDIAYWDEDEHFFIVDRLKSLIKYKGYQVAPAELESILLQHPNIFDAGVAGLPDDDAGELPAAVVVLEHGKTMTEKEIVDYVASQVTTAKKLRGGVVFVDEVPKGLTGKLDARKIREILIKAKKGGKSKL
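Purified P. pyralis luciferase, 10 nM final, with Km-level 10 uM D-luciferin and 10 uM ATP in 50 mM Tris acetate pH 7.5, 10 mM Mg acetate, 0.01% Tween-20, 0.05% BSA; 6-point qHTS titration about 60 µM downward; luminescence read.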
NPC1 promoter act – NPC1 promoter activation; 2.4% of 320,000 active; AID 485313; Huh7 NPC1 promoter luciferase reporter, 24 h; Potency, µM (highest dose often 9.22 µM), inactives show at the top dose activation, hits mostly activators; also: % of control where 0% means no effect; nearly all actives have a fitted effect of over 60% in size
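Readout is luciferase luminescence, reflecting NPC1 promoter activation in stably transfected Huh7 cells after 24 h compound exposure at 37 °C in reduced-serum medium with 10% FBS.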
Active calls of the source: *; ? = inconclusive; . = no result given; [ ] = another dose, or the depositor's remark. This is a sample that favours compounds with a hit; in the whole collection about 7.4% have one here. Calls follow the shape of the dose curve; as a rule, active = well fitted curve in the direction sought with a large enough effect; inconclusive = small, poorly fitted or top-dose-only effect, or another doubt; inactive = no such curve, though single readings can be large; an effect the other way counts as inactive or inconclusive. Potency is read from the fitted curve at half-maximal effect.

SMILES | Rab9 prom act | ELG1 genotox | p53 reactivator | SMN2 splice enh | FLuc counter | NPC1 promoter act
Cc1ccc2scc(N3CCCCC3)c(=O)c2c1 | . | . | . | . | 0.85µM* | .
CCOC(=O)c1ccc(NC(=O)N2CCCCC2)cc1 | 3.2µM* | 10µM* | ? | ? | 13µM* | 2.5µM*
CC1(C)OC(=O)C(=Cc2ccc(-c3ccc(S(N)(=O)=O)cc3)o2)C(=O)O1 | 1% | ? | 5% | 4% | 11µM* | -4%
COc1ccc(Cn2c(=O)c3oc4ccccc4c3n(Cc3ccc(F)cc3)c2=O)cc1 | . | . | . | . | -3% | .
Cc1cc2c(s1)c1c(C)nn(Cc3ccccc3F)c(=O)c1n2C | 1% | . | . | . | 1% | 1%
Brc1ccc(/C=N/Nc2ccccc2)cc1 | ? | ? | ? | 29% | 17µM* | 18%
Cn1c(=O)[nH]c(=O)c2c1nc(CN1CCN(c3ccccc3)CC1)n2Cc1c(F)cccc1Cl | . | . | . | 1% | -5% | .
S=C(N/N=C/c1ccc(Cl)cc1)N1CCOCC1 | 29% | ? | ? | 29% | ? | 29%
O=C(CSc1nnc(-c2cccc(Cl)c2)o1)Nc1ccc2c(c1)OCCO2 | 2.8µM* | 21µM* | ? | 11µM* | -5% | 3.5µM*
O=C(Nc1nc2ccccc2[nH]1)c1ccc(F)cc1 | 0.32µM* | ? | 18% | 14µM* | 1.1µM* | 0.45µM*
Cc1ccccc1NS(=O)(=O)c1nnc(NC(=O)c2ccccc2C)s1 | -4% | -2% | 2% | . | ? | -4%
CCOC(=O)c1nn(-c2ccc(C)cc2)cc1O | ? | 3.2µM* | ? | ? | 7.6µM* | 4.5µM*
COc1ccccc1N1CCN(c2ccc(-c3ccccc3)nn2)CC1 | 0.28µM* | ? | ? | ? | 0.76µM* | ?
CCCN(C(=O)c1ccc2c(=O)n3c(nc2c1)CCCCC3)c1cccc(Cl)c1 | . | . | . | 12% | ? | .
COc1ccc2nc3cc(Cl)ccc3c(Nc3ccc(O)c(CN4CCN(C)CC4)c3)c2c1 | . | . | . | 5%[9.22 µM] | . | .
COC(=O)c1c(NC(=O)/C=C/c2ccc(OC)cc2)sc2c1CCC2 | . | . | . | 1% | 3% | .
COc1ccc(NC(=O)c2cccc(Oc3ccccc3)c2)cn1 | 10% | 10% | 16% | . | 19µM* | -12%
CCOC(=O)c1cnc(-c2ccccc2)nc1N(C)C | -3% | 11µM* | ? | 4.5µM* | 15µM* | -4%
CCC(CO)Nc1ncnc2c1cnn2-c1ccc(OC)cc1 (stereo not given) | 1µM* | 2.6µM* | ? | 10µM* | 6.7µM* | 1µM*
O=C(CSc1ncc(S(=O)(=O)c2ccc(Br)cc2)c(=O)[nH]1)NCc1ccc(Cl)cc1 | . | . | . | 5% | 8.5µM* | .
N=C1S/C(=C\c2ccccc2F)C(=O)N1c1ccc(F)cc1 | -3% | 0% | 4% | 7% | 1% | 0%
CNC(=O)C1CCC(Cn2c(=O)c3sccc3n(CC(=O)NCc3ccc(F)cc3)c2=O)CC1 (stereo not given) | . | . | . | . | 3% | .
CCOc1cccc(/C=N/NC(=O)c2cc(C3CC3)[nH]n2)c1O | -37% | ? | ? | . | 12µM* | -43%
CCC(=O)N1CCCc2cc(S(=O)(=O)N3CCC(C(=O)NCc4ccc(F)cc4)CC3)ccc21 | . | . | . | . | -6% | .
CC(C)CC(=O)Nc1cccc(-c2cn3ccsc3n2)c1 | ? | ? | 29% | 18µM* | 12µM* | ?
SMILES | Rab9 prom act | ELG1 genotox | p53 reactivator | SMN2 splice enh | FLuc counter | NPC1 promoter act
CCC(=O)n1nc(-c2ccc(Cl)cc2)nc1SC | ? | ? | ? | 13µM* | ? | 28%
O=C(c1ccc(COc2ccc(Cl)cc2)cc1)N1CCCCC1 | ? | ? | 0% | 12% | 12µM* | ?
Cc1ccc(CSc2nnc(-c3ccco3)o2)cc1 | 4µM* | ? | 26% | 20% | 12µM* | ?
COc1ccc(CN(C(=O)Nc2ccccc2)c2ccccn2)cc1OC | . | . | . | . | -2% | .
Clc1ccc(Cn2ccc(C3CC3)n2)cc1 | -29% | 14% | 17% | . | ? | 8%
O=C(Cc1nc2ccccc2[nH]1)c1ccc(Cl)cc1 | 2.5µM* | 16% | ? | . | 6µM* | 2.5µM*
O=C(O)[C@H]1CCCC[C@H]1C(=O)Nc1ccc(Nc2ccccc2)cc1 | 0% | 2% | ? | 8% | ? | 1%
Cc1nc(N2CCOCC2)c2nc(-c3ccccc3)n(CCN3CCOCC3)c2n1 | . | . | . | 9% | . | .
O=C(NCCc1ccccc1)c1ccc2c(c1)OCCO2 | 0.0032µM* | ? | -62% | . | 0.13µM* | 0.016µM*
c1ccc(-n2ncc3c(NCc4cccnc4)ncnc32)cc1 | ? | ? | ? | 38% | 17µM* | ?
COc1cc(C)ccc1OCCCOc1ccccc1Cl | 3.5µM* | ? | ? | 13µM* | 6.7µM* | 2.8µM*
COc1cc2c(cc1OC)CN(C(=O)C1CCN(S(=O)(=O)c3ccccc3F)CC1)CC2 | 1% | -1% | 5% | . | 2% | 1%
O=C(Nc1cccn(Cc2c(F)cccc2Cl)c1=O)NC1CCCCC1 | -18% | -2% | 4% | . | 13µM* | -24%
Cc1cc(Cl)c2oc(C(=O)NC3CCC(O)CC3)c(C)c2c1 (stereo not given) | 9% | ? | 3% | . | -18% | 3%
Cc1nc2c3cc(F)ccc3n(Cc3ccccc3)c2s1 | -6% | 18% | 5% | -5% | -2% | -2%
COc1ccc(C(=O)/C=C2/C(=O)Nc3ccccc32)cc1 | 0% | ? | -4% | . | 2.4µM* | 3%
NC(=O)c1ccc(NC(=O)CSC(=O)c2ccccc2)cc1 | . | 3% | 11% | . | . | .
C=CCn1c(SCc2ccc(C(=O)Nc3nccs3)cc2)nnc1-c1ccc(C)c(Cl)c1 | -1% | -14% | -6% | -97% | 11µM* | 1%
Cc1ccc(C(=O)CSc2ncc3c(n2)-c2ccccc2N(Cc2ccc(Cl)cc2)S3(=O)=O)cc1 | . | . | . | . | -5% | .
O=C(CSc1ncccn1)Nc1ccc2c(c1)OCO2 | . | 8% | 17% | . | . | .
O=C(/C=C/c1cccc([N+](=O)[O-])c1)N(c1ccccn1)c1ccccn1 | 2% | 1% | -1% | . | 0% | -3%
CCN(CC)S(=O)(=O)c1ccc(OC)c(NC(=O)c2ccc3c(c2)OCO3)c1 | -1% | -3% | -6% | 15% | -6% | -8%
COc1ccc(CNc2ncnc3c2[nH]c2ccccc23)cc1 | -17% | -8% | -8% | . | ? | -5%
COc1ccc(C(=O)/C=C/c2ccccc2C(F)(F)F)cc1 | 1% | -1% | ? | -9% | 12µM* | 15%
COc1ccc(-c2csc(N(C)C(=O)c3ccco3)n2)cc1 | 4µM* | ? | . | . | 11µM* | ?
Clc1ccc(-c2csc(N/N=C/c3cccnc3)n2)c(Cl)c1 | -8% | 7% | 4% | -53% | -17% | -4%
